# According to PubChem BioAssay (EPA / NIEHS):
# Active and inactive are the calls of the source. How the source made its calls: active means hit-call score of the fitted dose curve at least 0.9, where 1 is the maximum; inactive means score below 0.9.
# Legend:
# [1] = ATG_ISRE_CIS: Attagene CIS-FACTORIAL HepG2 Assay for human Interferon Regulatory Factor 1 (IRF1) binding to an Interferon-Stimulated Response Element (ISRE) (AID 2282948); conditions: HepG2 ISRE cis-reporter (Attagene), mRNA transcription readout; actives raise or lower the signal
# Method in brief: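 Uses HepG2 liver cells transfected with cis-regulated reporters and measures mRNA 24 h post-dosing through RT-PCR, primer-extension labelling and capillary electrophoresis, with DMSO as negative control.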
# [2] = ATG_M_32_CIS: Attagene CIS-FACTORIAL HepG2 Assay for M32 Transcription Factor (Internal Marker) (AID 2282949); conditions: HepG2 Attagene cis-factorial M32 reporter, mRNA; actives raise or lower the signal;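 further: background control marker of the multiplexed CIS panel rather than a real target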
# Method in brief: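 Transient MRTU transfection of HepG2; 24 h compound treatment; TriZol RNA, oligo(dT) RT, reporter PCR, 6-FAM primer extension, HpaI cut, CE. Gain/loss of signal vs DMSO.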
# [3] = ATG_M_06_CIS: Attagene CIS-FACTORIAL HepG2 Assay for M06 Transcription Factor (Internal Marker) (AID 2282950); conditions: HepG2 Attagene CIS-FACTORIAL M06 internal marker reporter; actives raise or lower the signal
# Method in brief: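 HepG2 cells transiently transfected with cis-regulated multiple reporter transcription units were exposed to chemical for 24 h; reporter mRNA was quantified by RT-PCR, 6-FAM primer labelling, HpaI digestion and capillary electrophoresis, fitted bidirectionally against DMSO.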
# [4] = biological target: Hypoxia-inducible factor 1-alpha (Homo sapiens) (UniProt Q16665); test: ATG_HIF1a_CIS: Attagene CIS-FACTORIAL HepG2 Assay for human Hypoxia Inducible Factor 1 (HIF1A) (AID 2282951); conditions: HepG2 Attagene cis-factorial HIF1a reporter transcription; actives raise or lower the signal
# Hypoxia-inducible factor 1-alpha (Homo sapiens), sequence (Q16665 whole entry, looked up): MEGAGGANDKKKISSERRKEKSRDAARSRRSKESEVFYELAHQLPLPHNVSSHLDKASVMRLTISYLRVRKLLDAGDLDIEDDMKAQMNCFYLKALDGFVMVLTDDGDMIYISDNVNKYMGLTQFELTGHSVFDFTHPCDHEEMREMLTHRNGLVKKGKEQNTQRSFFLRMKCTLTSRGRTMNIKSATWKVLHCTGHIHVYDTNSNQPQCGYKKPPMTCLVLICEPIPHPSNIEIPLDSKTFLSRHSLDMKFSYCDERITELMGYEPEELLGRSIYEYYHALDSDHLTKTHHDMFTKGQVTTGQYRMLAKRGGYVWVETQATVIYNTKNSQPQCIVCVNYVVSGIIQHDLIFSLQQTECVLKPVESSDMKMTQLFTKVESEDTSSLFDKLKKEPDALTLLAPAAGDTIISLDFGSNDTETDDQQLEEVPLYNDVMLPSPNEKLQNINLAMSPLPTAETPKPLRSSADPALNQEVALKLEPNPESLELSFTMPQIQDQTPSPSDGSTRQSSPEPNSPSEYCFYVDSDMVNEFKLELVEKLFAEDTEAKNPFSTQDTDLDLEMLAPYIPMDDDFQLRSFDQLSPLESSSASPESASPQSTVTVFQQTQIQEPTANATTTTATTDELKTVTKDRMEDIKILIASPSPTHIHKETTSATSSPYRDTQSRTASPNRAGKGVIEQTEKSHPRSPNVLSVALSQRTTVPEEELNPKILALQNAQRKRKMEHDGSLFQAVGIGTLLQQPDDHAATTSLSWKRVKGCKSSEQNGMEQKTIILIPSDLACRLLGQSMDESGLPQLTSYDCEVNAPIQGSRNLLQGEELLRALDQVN
# Method in brief: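 HepG2 cells transiently transfected with multiple cis-regulated reporter transcription units measure endogenous transcription factor activity. After 24 h exposure, reporter mRNA is quantified by RT-PCR with 6-FAM labelling, HpaI digestion and capillary electrophoresis. Bidirectional fitting against DMSO.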
# [5] = biological target: Hepatocyte nuclear factor 6 (Homo sapiens) (UniProt Q9UBC0); test: ATG_HNF6_CIS: Attagene CIS-FACTORIAL HepG2 Assay for human Hepatocyte Nuclear Factor 6 (HNF6) (AID 2282952); conditions: HepG2 Attagene cis-factorial HNF6 reporter transcription; actives raise or lower the signal
# Hepatocyte nuclear factor 6 (Homo sapiens), sequence (Q9UBC0 whole entry, looked up, the tested form may be a part): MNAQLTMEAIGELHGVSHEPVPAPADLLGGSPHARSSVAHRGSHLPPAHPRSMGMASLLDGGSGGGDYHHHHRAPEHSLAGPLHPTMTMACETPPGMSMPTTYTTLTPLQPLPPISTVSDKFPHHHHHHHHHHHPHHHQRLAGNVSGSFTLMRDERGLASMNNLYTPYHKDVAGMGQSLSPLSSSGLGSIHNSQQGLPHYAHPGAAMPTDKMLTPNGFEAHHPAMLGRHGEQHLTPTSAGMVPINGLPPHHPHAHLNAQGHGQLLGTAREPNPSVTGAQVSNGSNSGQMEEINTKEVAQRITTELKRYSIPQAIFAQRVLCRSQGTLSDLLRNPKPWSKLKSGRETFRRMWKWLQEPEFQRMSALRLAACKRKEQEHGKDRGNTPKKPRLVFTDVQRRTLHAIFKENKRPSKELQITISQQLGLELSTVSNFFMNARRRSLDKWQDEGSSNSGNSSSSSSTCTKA
# Method in brief: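 Using cis-element reporters in HepG2 liver cells, the assay tracks endogenous factor-driven transcription 24 h post-dosing. Signal comes from 6-FAM-labelled, HpaI-digested RT-PCR fragments, with gain or loss scored against DMSO.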
# [6] = biological target: Heat shock factor protein 1 (Homo sapiens) (UniProt Q00613); test: ATG_HSE_CIS: Attagene CIS-FACTORIAL HepG2 Assay for human Heat Shock Transcription Factor 1 (HSE) (AID 2282953); conditions: HepG2 HSE cis-reporter, Attagene RNA transcription; actives raise or lower the signal
# Heat shock factor protein 1 (Homo sapiens), sequence (Q00613 whole entry, looked up): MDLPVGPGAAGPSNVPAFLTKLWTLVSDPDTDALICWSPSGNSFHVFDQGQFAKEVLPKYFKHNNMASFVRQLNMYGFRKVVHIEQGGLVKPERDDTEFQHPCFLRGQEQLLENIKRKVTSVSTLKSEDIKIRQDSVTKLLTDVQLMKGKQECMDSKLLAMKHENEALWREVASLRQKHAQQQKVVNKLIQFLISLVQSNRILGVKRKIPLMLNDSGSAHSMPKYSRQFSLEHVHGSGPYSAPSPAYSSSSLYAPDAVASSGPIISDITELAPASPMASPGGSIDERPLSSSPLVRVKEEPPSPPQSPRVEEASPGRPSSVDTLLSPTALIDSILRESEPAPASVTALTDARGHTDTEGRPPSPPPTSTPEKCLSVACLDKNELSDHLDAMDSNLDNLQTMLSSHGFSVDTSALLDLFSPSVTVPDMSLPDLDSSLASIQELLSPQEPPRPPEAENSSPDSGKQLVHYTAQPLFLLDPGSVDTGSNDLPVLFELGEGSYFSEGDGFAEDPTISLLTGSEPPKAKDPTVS
# Method in brief: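 HepG2 cells transiently transfected with multiple reporter transcription units under cis-regulatory promoter control, measuring endogenous transcription factor activity. After 24 h chemical exposure, reporter mRNA quantified by RT-PCR, fluorescent labelling, HpaI digestion and capillary electrophoresis; bidirectional fit versus DMSO.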
# [7] = ATG_MRE_CIS: Attagene CIS-FACTORIAL HepG2 Assay for human Metal Responsive Element (MRE) (AID 2282954); conditions: HepG2 MRE cis-reporter transcription, Attagene multiplex; actives raise or lower the signal
# Method in brief: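 Multiplexed cis-reporter assay in human HepG2 liver cells, 24 h incubation with test chemical. Reporter transcripts measured by RT-PCR and capillary electrophoresis; values from bidirectional curve fitting versus DMSO.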
# [8] = biological target: Paired box protein Pax-6 (Homo sapiens) (UniProt P26367); test: ATG_Pax6_CIS: Attagene CIS-FACTORIAL HepG2 Assay for human Paired Box 6 (PAX6) (AID 2282956); conditions: HepG2 CIS-FACTORIAL PAX6 reporter transcription, RNA readout; actives raise or lower the signal
# Paired box protein Pax-6 (Homo sapiens), sequence (P26367 whole entry, looked up): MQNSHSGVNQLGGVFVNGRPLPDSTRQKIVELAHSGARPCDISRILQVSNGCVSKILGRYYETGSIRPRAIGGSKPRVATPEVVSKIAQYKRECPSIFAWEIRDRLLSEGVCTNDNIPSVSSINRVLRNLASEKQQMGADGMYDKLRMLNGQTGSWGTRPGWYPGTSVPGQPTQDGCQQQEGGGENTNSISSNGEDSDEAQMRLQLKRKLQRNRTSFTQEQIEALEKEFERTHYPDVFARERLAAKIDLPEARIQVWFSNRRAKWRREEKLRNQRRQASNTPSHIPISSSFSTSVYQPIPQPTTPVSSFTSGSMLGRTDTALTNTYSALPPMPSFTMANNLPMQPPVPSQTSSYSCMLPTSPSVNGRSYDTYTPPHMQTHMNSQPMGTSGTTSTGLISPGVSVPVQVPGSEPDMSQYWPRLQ
# Method in brief: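 DMSO-referenced bidirectional fits of reporter mRNA fluorescence; HepG2 with transient cis-promoter MRTUs, 24 h post-dose, RT-PCR plus capillary electrophoresis detection.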
# [9] = ATG_PXRE_CIS: Attagene CIS-FACTORIAL HepG2 Assay for human Pregnane X Receptor Element (PXRE) (AID 2282957); conditions: HepG2 Attagene CIS-FACTORIAL PXRE reporter, mRNA; actives raise or lower the signal
# Method in brief: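 Using HepG2 transfected with multiple reporter transcription units, endogenous factor-driven transcription was scored as reporter mRNA after 24 h exposure.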
# [10] = ATG_RORE_CIS: Attagene CIS-FACTORIAL HepG2 Assay for human RAR-related Orphan Receptor Element (RORE) (AID 2282959); conditions: HepG2 Attagene cis-factorial RORE reporter, mRNA; actives raise or lower the signal
# Method in brief: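 HepG2 cells carrying transiently transfected cis-regulated reporter units; RORE-driven reporter mRNA quantified 24 h post-dosing by RT-PCR, 6-FAM primer extension, HpaI digestion and capillary electrophoresis. Bidirectional fit versus DMSO.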
# [11] = ATG_Sox_CIS: Attagene CIS-FACTORIAL HepG2 Assay for human SRY-box transcription factor (SOX) (AID 2282960); conditions: HepG2 Attagene cis-factorial SOX reporter, mRNA; actives raise or lower the signal
# Method in brief: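 HepG2 cells transiently transfected with multiple cis-regulated reporter units, then dosed for 24 h. Reporter mRNA quantified by RT-PCR, fluorescent labelling, HpaI digestion and capillary electrophoresis; bidirectional fit versus DMSO.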
# [12] = biological target: Transcription factor Sp1 (Homo sapiens) (UniProt P08047); test: ATG_Sp1_CIS: Attagene CIS-FACTORIAL HepG2 Assay for human Specificity Protein 1 (Sp1) (AID 2282961); conditions: HepG2 Sp1 cis-reporter transcription, actives raise or lower the signal
# Transcription factor Sp1 (Homo sapiens), sequence (P08047 whole entry, looked up): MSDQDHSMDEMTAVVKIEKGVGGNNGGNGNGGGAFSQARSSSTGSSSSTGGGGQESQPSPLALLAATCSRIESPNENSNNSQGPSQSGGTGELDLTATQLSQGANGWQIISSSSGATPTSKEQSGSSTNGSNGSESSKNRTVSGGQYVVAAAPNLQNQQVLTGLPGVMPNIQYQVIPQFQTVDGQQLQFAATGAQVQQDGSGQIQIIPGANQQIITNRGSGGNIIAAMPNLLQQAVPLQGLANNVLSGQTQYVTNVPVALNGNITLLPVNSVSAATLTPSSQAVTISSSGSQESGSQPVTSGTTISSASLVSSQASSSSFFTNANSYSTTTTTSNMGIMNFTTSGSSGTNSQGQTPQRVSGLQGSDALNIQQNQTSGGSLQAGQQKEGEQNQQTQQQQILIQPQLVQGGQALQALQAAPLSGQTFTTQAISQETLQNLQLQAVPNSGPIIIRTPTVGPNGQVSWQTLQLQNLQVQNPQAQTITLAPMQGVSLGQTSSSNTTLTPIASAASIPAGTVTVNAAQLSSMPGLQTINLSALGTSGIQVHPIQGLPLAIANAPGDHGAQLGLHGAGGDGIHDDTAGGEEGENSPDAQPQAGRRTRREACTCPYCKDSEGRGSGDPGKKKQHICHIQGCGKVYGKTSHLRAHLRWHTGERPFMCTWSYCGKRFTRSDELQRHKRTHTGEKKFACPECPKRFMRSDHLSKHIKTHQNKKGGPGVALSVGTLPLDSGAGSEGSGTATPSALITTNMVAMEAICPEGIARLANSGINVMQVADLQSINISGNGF
# Method in brief: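 HepG2 cells transiently transfected with multiplexed cis-regulated reporter constructs, chemical exposure 24 h. Reporter mRNA quantified by RT-PCR with capillary electrophoresis; bidirectional fit relative to DMSO.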
# [13] = ATG_SREBP_CIS: Attagene CIS-FACTORIAL HepG2 Assay for human Sterol Regulatory Element Binding (SREBP) (AID 2282962); conditions: HepG2 Attagene cis-factorial SREBP reporter, mRNA; actives raise or lower the signal
# Method in brief: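 In this cis-format assay, HepG2 liver cells express reporters controlled by promoter elements responsive to native transcription factors. Exposure lasts 24 h; reporter mRNA fluorescence from capillary electrophoresis gives the signal, fitted bidirectionally against DMSO.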
# [14] = biological target: Signal transducer and activator of transcription 3 (Homo sapiens) (UniProt P40763); test: ATG_STAT3_CIS: Attagene CIS-FACTORIAL HepG2 Assay for human Signal Transducer and Activator of Transcription 3 (STAT3) (AID 2282963); conditions: HepG2, Attagene cis-factorial STAT3 reporter transcription; actives raise or lower the signal
# Signal transducer and activator of transcription 3 (Homo sapiens), sequence (P40763 whole entry, looked up): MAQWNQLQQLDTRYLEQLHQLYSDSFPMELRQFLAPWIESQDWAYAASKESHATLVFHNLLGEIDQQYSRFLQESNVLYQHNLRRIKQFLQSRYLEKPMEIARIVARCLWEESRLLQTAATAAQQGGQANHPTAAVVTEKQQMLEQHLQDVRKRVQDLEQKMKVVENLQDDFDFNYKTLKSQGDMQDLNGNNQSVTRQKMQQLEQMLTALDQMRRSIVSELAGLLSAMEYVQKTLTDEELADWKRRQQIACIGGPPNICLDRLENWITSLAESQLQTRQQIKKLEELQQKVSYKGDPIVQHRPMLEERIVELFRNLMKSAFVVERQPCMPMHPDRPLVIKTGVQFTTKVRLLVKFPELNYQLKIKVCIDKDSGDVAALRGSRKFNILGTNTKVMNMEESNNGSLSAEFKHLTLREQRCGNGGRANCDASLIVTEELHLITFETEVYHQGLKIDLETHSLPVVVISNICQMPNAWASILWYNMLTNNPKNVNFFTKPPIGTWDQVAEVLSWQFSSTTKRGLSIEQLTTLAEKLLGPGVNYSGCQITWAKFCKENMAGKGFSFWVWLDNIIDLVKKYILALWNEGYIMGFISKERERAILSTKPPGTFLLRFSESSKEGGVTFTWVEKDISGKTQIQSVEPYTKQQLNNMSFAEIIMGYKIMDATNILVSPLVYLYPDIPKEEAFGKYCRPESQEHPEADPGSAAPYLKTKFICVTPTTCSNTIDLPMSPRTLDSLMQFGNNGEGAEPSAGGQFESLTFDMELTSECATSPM
# Method in brief: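 Cis-factorial format: endogenous transcription factors in HepG2 drive transfected reporter units. After 24 h treatment, reporter RNA was reverse-transcribed, amplified, FAM-labelled and HpaI-digested before CE analysis; activity scored in both directions against DMSO.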
# [15] = ATG_TA_CIS: Attagene CIS-FACTORIAL HepG2 Assay for human TA Basal Promoter (AID 2282964); conditions: HepG2 Attagene CIS-factorial TA basal promoter reporter; actives raise or lower the signal
# Method in brief: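 HepG2 cells transiently transfected with multiplexed cis-promoter reporter units, dosed 24 h. Reporter mRNA measured by RT-PCR, 6-FAM labelling, HpaI digestion and capillary electrophoresis; bidirectional fit versus DMSO baseline, serving as background control.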
# [16] = ATG_TCF_b_cat_CIS: Attagene CIS-FACTORIAL HepG2 Assay for human T-Cell-Factor with beta-catenin (TCF/b-cat) (AID 2282965); conditions: HepG2 TCF/beta-catenin cis-reporter transcription, actives raise or lower the signal
# Method in brief: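 Endogenous TCF/LEF activity read as reporter transcript level via RT-PCR and capillary electrophoresis fluorescence in transfected HepG2, 24 h exposure; gain or loss of signal fitted against DMSO controls.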
# [17] = ATG_TAL_CIS: Attagene CIS-FACTORIAL HepG2 Assay for human TAL Basal Promoter (AID 2282966); conditions: HepG2 Attagene cis-factorial TAL promoter reporter; actives raise or lower the signal;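 further: background control endpoint measuring basal TAL promoter reporter mRNA not a specific factor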
# Method in brief: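 After 24 hours of chemical exposure, transfected HepG2 cells yielded RNA that was converted to 6-FAM-labelled, HpaI-digested reporter fragments for capillary electrophoresis. Values derive from bidirectional fitting against DMSO controls.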
# [18] = ATG_TGFb_CIS: Attagene CIS-FACTORIAL HepG2 Assay for human Transforming Growth Factor (TGF) (AID 2282967); conditions: HepG2 Attagene CIS TGFb reporter, mRNA transcription; actives raise or lower the signal
# Method in brief: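 HepG2 cells transiently transfected with cis-promoter-driven multiplexed reporter units; 24 h compound exposure. Reporter mRNA measured by RT-PCR, 6-FAM labeling, HpaI digestion and capillary electrophoresis; bidirectional fit versus DMSO baseline.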
# [19] = ATG_PPRE_CIS: Attagene CIS-FACTORIAL HepG2 Assay for human Peroxisome Proliferator-activated Response Element (PPRE) (AID 2282958); conditions: HepG2 PPRE cis-element reporter, Attagene transcription factor profiling; actives raise or lower the signal
# Method in brief: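 HepG2 cells are transiently transfected with multiplexed cis-promoter reporter units to report endogenous PPAR activity. After 24 h dosing, reporter mRNA is read by RT-PCR and capillary electrophoresis. Fitting is bidirectional against DMSO.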
structure (smiles),measurement,setting,value
N#CCCC(Br)(C#N)CBr (stereo not drawn),AC50,[1],60.8 µM (active)
same,outcome,[2],inactive
same,outcome,[3],inactive
same,outcome,[4],inactive
same,AC50,[5],33.4 µM (active)
same,AC50,[6],62.9 µM (active)
same,AC50,[7],49.5 µM (active)
same,AC50,[8],46.3 µM (active)
same,AC50,[9],33.4 µM (active)
same,outcome,[10],inactive
same,AC50,[11],49.4 µM (active)
same,AC50,[12],49.2 µM (active)
same,outcome,[13],inactive
same,outcome,[14],inactive
same,outcome,[15],inactive
same,AC50,[16],51 µM (active)
same,outcome,[17],inactive
same,outcome,[18],inactive
CCOP(=O)(OCC)OC(=CCl)c1ccc(Cl)cc1Cl,outcome,[1],inactive
same,outcome,[2],inactive
same,outcome,[3],inactive
same,outcome,[4],inactive
same,outcome,[5],inactive
same,outcome,[6],inactive
same,outcome,[7],inactive
same,AC50,[9],0.754 µM (active)
same,outcome,[19],inactive
same,outcome,[10],inactive
same,outcome,[11],inactive
same,outcome,[12],inactive
same,outcome,[13],inactive
same,outcome,[14],inactive
same,outcome,[15],inactive
same,outcome,[17],inactive
same,outcome,[18],inactive
CC(C)=CC1C(C(=O)OCc2cccc(Oc3ccccc3)c2)C1(C)C (stereo not drawn),outcome,[1],inactive
same,outcome,[2],inactive
same,outcome,[3],inactive
same,outcome,[4],inactive
same,outcome,[5],inactive
same,outcome,[6],inactive
same,outcome,[7],inactive
same,outcome,[8],inactive
same,AC50,[9],3.43 µM (active)
same,outcome,[10],inactive
same,outcome,[11],inactive
same,outcome,[12],inactive
same,outcome,[13],inactive
same,outcome,[14],inactive
same,outcome,[15],inactive
same,outcome,[17],inactive
same,outcome,[18],inactive
CCOCn1c(-c2ccc(Cl)cc2)c(C#N)c(Br)c1C(F)(F)F,AC50,[1],1.42 µM (active)
same,AC50,[2],148 µM (active)
same,outcome,[3],inactive
same,outcome,[4],inactive
same,AC50,[5],184 µM (active)
same,AC50,[6],53.2 µM (active)
same,AC50,[7],34.7 µM (active)
same,AC50,[8],2.77 µM (active)
same,AC50,[9],0.46 µM (active)
same,AC50,[19],4.17 µM (active)
same,AC50,[10],3.54 µM (active)
same,AC50,[11],30.4 µM (active)
same,AC50,[12],30.6 µM (active)
same,AC50,[13],49 µM (active)
same,AC50,[14],142 µM (active)
same,outcome,[15],inactive
same,AC50,[16],7.11 µM (active)
same,AC50,[18],25.6 µM (active)
O=C(CBr)c1ccc(O)cc1,outcome,[1],inactive
same,outcome,[2],inactive
same,outcome,[3],inactive
same,outcome,[4],inactive
same,outcome,[5],inactive
same,outcome,[6],inactive
same,outcome,[7],inactive
same,outcome,[8],inactive
same,outcome,[9],inactive
same,outcome,[10],inactive
same,outcome,[11],inactive
same,outcome,[12],inactive
same,outcome,[13],inactive
same,outcome,[14],inactive
same,outcome,[15],inactive
CC(c1ccccc1)(c1ccc(O)cc1)c1ccc(O)cc1,AC50,[1],19.3 µM (active)
same,outcome,[2],inactive
same,outcome,[3],inactive
same,outcome,[4],inactive
same,outcome,[5],inactive
same,AC50,[6],17.7 µM (active)
same,AC50,[7],16.3 µM (active)
same,AC50,[8],17.8 µM (active)
same,AC50,[9],2.92 µM (active)
same,outcome,[19],inactive
same,outcome,[10],inactive
same,outcome,[11],inactive
same,outcome,[12],inactive
same,AC50,[13],13.2 µM (active)
same,outcome,[14],inactive
same,outcome,[15],inactive
same,AC50,[16],16.9 µM (active)
same,outcome,[17],inactive
same,outcome,[18],inactive
CCCCN(CCCC)C(=S)[S-].CCCCN(CCCC)C(=S)[S-].[Ni+2],outcome,[1],inactive
same,outcome,[2],inactive
same,outcome,[3],inactive
same,outcome,[4],inactive
same,outcome,[5],inactive
same,outcome,[6],inactive
same,outcome,[7],inactive
same,outcome,[8],inactive
same,AC50,[9],7.2 µM (active)
same,outcome,[10],inactive
same,outcome,[11],inactive
same,outcome,[12],inactive
same,outcome,[13],inactive
same,outcome,[14],inactive
same,outcome,[16],inactive
same,outcome,[17],inactive
O=C(Nc1ccc(Br)cc1)c1cc(Br)cc(Br)c1O,outcome,[1],inactive
same,outcome,[2],inactive
same,outcome,[3],inactive
same,outcome,[4],inactive
same,outcome,[5],inactive
same,AC50,[6],132 µM (active)
same,AC50,[7],13.3 µM (active)
same,AC50,[8],93.2 µM (active)
same,AC50,[9],3.75 µM (active)
same,AC50,[19],5.26 µM (active)
same,outcome,[10],inactive
same,outcome,[11],inactive
same,outcome,[13],inactive
same,outcome,[14],inactive
same,outcome,[15],inactive
same,outcome,[16],inactive
same,outcome,[17],inactive
same,AC50,[18],4.16 µM (active)
